In PubChem BioAssay (NCI):
Compounds without any hit were thinned out: in the full panel of roughly 83,000, 20% have a hit.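 Interpretation: 100, growth as untreated; towards 0, rising growth inhibition; 0, no net growth; 0 to -100, cell death. Compounds scoring below 10 were considered active.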 Activity calls are given as the source filed them.

Tested on: KM12 colon
Assay: NCI-60 one-dose screen, 48 h (100 = growth as untreated, 0 = no growth, -100 = all killed)
Conditions: 10 µM
Experimental: Growth inhibition of the KM12 human tumor cell line is measured as a screen for anti-cancer activity. Cells are grown in 96 well plates and exposed to the test compound for 48 hours. Compounds are tested at a single concentration, which is 10^-5 M for most compounds. The reported endpoint is percent growth (GI% or GIPRCNT), where numbers from 0 - 100% represent growth inhibition, and numbers from -100% - 0 represent cell death. For example, a value of 40 represents 60% growth inhibition. A value of 0 means no net growth occurred over the course of the experiment. A value of -40 indicates 40% of cells at the beginning of the experiment died by the end of the experiment. A value of -100 means all cells are dead at the end of the experiment.
NCI-60 Human Tumor Cell Lines Screen was performed using the standard one-dose NCI protocol, which is described in more detail at https://dtp.cancer.gov/discovery_development/nci-60/default.htm.
Compounds with GIPRCNT values below 10 were considered active. Activity score was based on GIPRCNT using the following formula: […]
Score is 0 for GIPRCNT values of 100 or above, 50 for GIPRCNT values of 0, and 100 for GIPRCNT values of -100.

SMILES | growth
CN(C)c1ccc(C(c2ccc(O)cc2)c2ccc(N(C)C)cc2)cc1 | 89.5% (inactive)
O=C(O)CCCc1ccccc1 | 114% (inactive)
CCOC(=O)C1=C(Nc2ccc(Br)cc2)C(=O)N(CC)C1 | 101% (inactive)
CCOC(=O)c1cc(/C=C/c2ccc(Cl)cc2Cl)on1 | -29.7% (active)
C[N+](C)(C)C(=O)c1ccccc1 | 112% (inactive)
CCCCC1C(=O)N(c2ccccc2)N(c2ccccc2)C1=O | 109% (inactive)
CCCCCC(C)(CC(=O)O)CC(=O)O | 115% (inactive)
CC(=O)c1cc2c(cc1F)C(C)(C)CCC2(C)C | 107% (inactive)
CCN(CC)CCCC(C)Nc1ccnc(/C=C/c2ccc(Cl)cc2)c1 (stereo not given) | 25.3% (inactive)
CCOC(=O)CCCS(C)(=O)=O | 108% (inactive)
CCOC(=O)CNN | 101% (inactive)
Cc1ccccc1C1N=C2Oc3ccccc3C=C2C(=O)N1 (stereo not given) | 64.8% (inactive)
O=C(O)CCC(=O)OC(C1CO1)C(OC(=O)CCC(=O)O)C1CO1 (stereo not given) | 101% (inactive)
CC[N+](C)(CC)CCO | 110% (inactive)
CC1CCCCN1C(=S)Nc1ccc(S(=O)(=O)N2CCCCC2)cc1 (stereo not given) | 97.1% (inactive)
O=C1OC(=O)C2C1C1(Cl)C(Cl)=C(Cl)C2(Cl)C2C(=O)OC(=O)C21 (stereo not given) | 106% (inactive)
C[C@@H](c1ccccc1)[C@@H](C(=O)O)c1ccccc1 | 109% (inactive)
CO[C@H]1C[C@@H]2CC[C@@H](C)[C@@](O)(O2)C(=O)C(=O)N2CCCC[C@H]2C(=O)O[C@H]([C@H](C)C[C@@H]2CC[C@@H](O)[C@H](OC)C2)CC(=O)[C@H](C)C=C(C)[C@@H](O)[C@@H](OC)C(=O)[C@H](C)C[C@H](C)/C=C/C=C/C=C1C | 60.9% (inactive)
O=[N+]([O-])c1ccc(Sc2ccncn2)c([N+](=O)[O-])c1 | 76.2% (inactive)
CCOC(=O)Nc1cc2c(c(N)n1)N=C(c1ccccc1)CO2 | 5.46% (active)

SMILES | growth
CCOC(=O)c1cc(/C=C/c2cccc(Cl)c2)on1 | 57.4% (inactive)
CCCCC(CC)COC(C)=O (stereo not given) | 101% (inactive)
CCCCCCCCO | 108% (inactive)
COc1cc2nn(-c3ccccc3N)nc2cc1OC | 103% (inactive)
CC1CCC2C(C)(C)C3CC12CC1OC13C (stereo not given) | 111% (inactive)
COc1cc(C2c3cc4c(cc3C3OC(=O)C2C3CO)OCO4)cc(OC)c1OC (stereo not given) | 1.84% (active)
COC(=O)/C=C\C(=O)OC | 113% (inactive)
C=CCNc1ccccc1 | 109% (inactive)
NC(C(=O)O)c1ccc([N+](=O)[O-])cc1 (stereo not given) | 99.4% (inactive)
O=S(=O)(O)C(Nc1ccccc1)c1ccccc1 (stereo not given) | 100% (inactive)
O=C(/C=C\c1ccc(O)cc1)c1ccccc1 | 71% (inactive)
c1cc2cccc3c4cccc5cccc(c(c1)c23)c54 | 104% (inactive)
O=C(CCNNC(=O)c1ccncc1)NCc1ccccc1 | 97.5% (inactive)
S=C1NCc2cncnc2N1 | 106% (inactive)
CC(C)=C(NC(=O)c1ccccc1)C(=O)O | 99.6% (inactive)
O=c1cc(-c2ccccc2)nc2cc(-c3ccco3)[nH]n12 | 69.5% (inactive)
CC(C)(C)c1cc(O)c(C(C)(C)C)cc1O | 101% (inactive)
CC1Cc2ccccc2O1 (stereo not given) | 107% (inactive)
O=C(/C(=N/O)c1ccccc1)c1ccccc1 | 107% (inactive)
CCOc1ccc(I)cc1 | 95.2% (inactive)
